# Measurements as given in PubChem BioAssay (NCI).
# The panel holds about 79,000 compounds, 15% with a hit somewhere; the sample as a whole holds those more often. The source made the active and inactive calls. No stated cut-off is given here; in the data, active means growth inhibition above about 70%; inactive means the rest.
# Experiment: NCI Yeast Anticancer Drug Screen. Data for the mlh1 rad18 strain (AID 175)
# Settings: S. cerevisiae mlh1 rad18 strain growth inhibition; at 50.0 µM; active compounds read high
# Experimental: Growth inhibition of yeast strains with defined genetic alterations is measured as a screen for potential anti-cancer activity. Selected strains with alterations in DNA damage repair or cell cycle control were exposed to compounds and growth inhibition was measured relative to vehicle treated controls. The strain used in this assay is mlh1 rad18
row,SMILES,growth inhibition
1,Fc1ccc(-c2ncc(-c3ccccc3)o2)cc1,-12.9% (inactive)
2,COc1ccc(CCCNC(=O)Cc2ccccc2CO)cc1OC,-48.2% (inactive)
3,COC(=O)/C=C/c1c(=O)c(C(=O)OC)cn2cnc3nc[nH]c3c12,-5.8% (inactive)
4,O=c1ccc2cc(Br)ccc2o1,4.35% (inactive)
5,c1ccc2c(c1)c1c(n2CCOCCN2CCCCC2)CCCC1,19.8% (inactive)
6,Nc1ccnn2c(-c3ccccc3)nnc12,2.35% (inactive)
7,Cc1csc2nc(-c3cccs3)nn12,-9.1% (inactive)
8,O=C1CN(c2ccccc2)Cc2nc(Cl)ccc2N1,72.5% (active)
9,COS(=O)(=O)C=C(c1ccccc1)c1ccccc1,-1.95% (inactive)
10,Fc1cccc(C(Nc2nncs2)Nc2nncs2)c1,-4.35% (inactive)
11,COc1ccccc1C(=O)N/N=C\c1c[nH]c2ccccc12,-8.3% (inactive)
12,CS(=O)(=O)N1CCCN(S(C)(=O)=O)COC1,-0.35% (inactive)
13,CCN(C/C=C/CN(CC)C(=S)Nc1ccccc1)C(=S)Nc1ccccc1,9.8% (inactive)
14,CC(=O)N/N=C1/NN(C(C)=O)C2(S1)C(=O)Nc1ccc(C)cc12 (stereo not given),7.7% (inactive)
15,Cn1c(=O)n2c(-c3ccccc3)c(-c3ccccc3)n2c1=O,-28.9% (inactive)
16,N#CCC(=O)c1ccc(N)cc1,13.4% (inactive)
17,[N-]=[N+]=Nc1nn2cnnc2c2[nH]c3ccccc3c12,16.1% (inactive)
18,CC(=O)OCC1OC(Oc2ccccc2)C(OC(C)=O)C(OC(C)=O)C1OC(C)=O (stereo not given),-10.7% (inactive)
19,CN(CCc1ccccn1)c1ccc2c(c1)C(=O)c1ccccc1-2,9.85% (inactive)
20,CCOC(=O)N1CCC2C(=C(C)C(C)C3=C2C(=O)c2ccccc2C3=O)C1 (stereo not given),7.1% (inactive)

row,SMILES,growth inhibition
1,CC12CCC3C(CCC4CCCCC43C)C1CC/C2=N\O (stereo not given),96.5% (active)
2,O=C(O)C(CCOc1ccccc1)CCOc1ccccc1,-26.3% (inactive)
3,O=C(O)/C=C/C(=O)N(c1ccccc1)N(C(=O)/C=C/C(=O)O)c1ccccc1,17.5% (inactive)
4,COC1=CC(=C(C#N)C(=Nc2ccccc2)SC)C=C(OC)C1=O,43.6% (inactive)
5,COC(=O)NS(=O)(=O)CC(=O)c1ccccc1,9.9% (inactive)
6,CNc1cccc2c1C(C)C[C@]1(C)C(=O)Nc3ccccc3[C@H]21 (stereo not given in full),-80.3% (inactive)
7,O=C(O)CCCCn1cnc2c(=S)nc[nH]c21,-5% (inactive)
8,CC(=O)N(/C=C\C1=[N+](C)CCS1)c1ccccc1,12.7% (inactive)
9,CC1CCC23C1CC(CC(=O)C2(C)O)C3(C)C (stereo not given),5.05% (inactive)
10,COc1ccc(-c2c(C(C)=O)c(-c3ccccc3)n(C3OC(CO)C(O)C(O)C3O)c(=S)c2C#N)cc1 (stereo not given),6.2% (inactive)
11,COC(=O)/C(C)=C/C=C/C(C)C(O)C(C)C1OC(CC(OC)OC)C(C)C(O)C1C (stereo not given),19.9% (inactive)
12,Nc1ncnc2c1S(=O)(=O)NCN2,-11.7% (inactive)
13,Cc1ccnc(NS(=O)(=O)c2ccc(N=Cc3ccccc3O)cc2)n1,-0.5% (inactive)
14,Cc1cc(Cc2c(F)c(F)c(C(c3cc(C)no3)c3c(F)c(F)c(F)c(F)c3F)c(F)c2F)on1 (stereo not given),-8.3% (inactive)
15,Cc1n[nH]c(=S)n1N,-3.5% (inactive)
16,Cn1ccc(=S)c2ccccc21,19.5% (inactive)
17,C=CCNC(=S)N/C=C(\C#N)c1nc2ccccc2s1,31.3% (inactive)
18,COc1ccc(CN2C(=S)SC(c3ccc(Cl)cc3)N2c2ccc(OC)cc2)cc1 (stereo not given),-19.8% (inactive)
19,O=C1C=CC(=O)C2C1C21C2CCCC(C2)C2CCCC1C2 (stereo not given),20.1% (inactive)
20,CNC(=O)OCc1c(COC(=O)NC)c(-c2ccc(S(C)(=O)=O)cc2)n(C)c1C,-42% (inactive)
